TLR4 MyD88 comp: TLR4-MyD88 interaction inhibition in cells. O00206+Q99836. HeLa CL3-4 TLR4/MyD88 BLA complementation, FRET ratio. inhibition, % at 8.4 µM. 200,000 tested, 0.18% active. AID 861; in the data active = inhibition above about 25%;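 also: 0% = vehicle and 100% = reference inhibitor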
ANO1 block: inhibitors of mouse TMEM16A calcium-activated chloride channel; Q8BHY3; normalized B-score (activity score, 25-100; higher = stronger inhibition) at 10 µM; 310,000 tested, 1.2% active; HEK293 TMEM16A/YFP iodide influx fluorescence, ionomycin;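 active = ratio plate-corrected score three or more library SD toward inhibition, starting fluorescence score within five deviations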;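 also: score derived from kinetic fluorescence span divided by baseline fluorescence per well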
HTR2A ag: activates the mouse 5-HT2A serotonin receptor. P35363. CHO-K1 mHTR2A beta-arrestin complementation, luminescence; percent of 30 µM serotonin response. activation, % at 7.6 µM. 360,000 tested, 0.66% active. AID 624169;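 active = activation above a run cutoff, the mean activation of all tested compounds plus 3 SD, cut at about 14% in these data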;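 also: 0% = plate median of compound wells and 100% = 30 µM serotonin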
TLR9-MyD88 inh: blocks human TLR9 binding to MyD88. Q9NR96+Q99836. CHO BLA complementation TLR9-MyD88, CCF4 FRET ratio. inhibition, % at 4.98 µM. 340,000 tested, 0.21% active;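 active = inhibition above the mean over all tested compounds plus 3 SD, cut at about 21% in these data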;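 also: 0% = DMSO only wells and 100% = clavulanate BLA inhibitor control wells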
NOD2 RIPK2 PPI: blocks binding of human NOD2 to RIPK2; CHO BLA complementation NOD2-RIPK2, CCF4 ratio; AID 624267; 360,000 tested, 0.38% active; O43353; inhibition, % at 4.98 µM; in the data active = inhibition above about 21%;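 also: 0% = vehicle only and 100% = reference blocker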
ANO1 activ: mouse TMEM16A channel activation, primary screen | 340,000 tested, 0.3% active | B-score at 10 µM | HEK293 TMEM16A/YFP-H148Q/I152L, iodide quench fluorescence; stronger effect = lower value;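 active = fluorescence-ratio B-score plate-corrected deviation score at least 3 library SD below zero, with starting fluorescence score within 5 deviations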;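 also: channel opened by trigger with iodide after compound preincubation; score built on the fluorescence ratio of max minus min over baseline; more negative score means more quench and so TMEM16A activation or potentiation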
OPRM1 ag: counter-screen for mouse HTR2A agonists: human mu opioid receptor agonists; shares compounds with HTR2A ag; U2OS OPRM1 beta-arrestin PathHunter, luminescence; DMSO 0%, DAMGO 9.3 µM 100%; activation, % at 9.3 µM; 2,300 tested, 5.3% active;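 active = mean activation above the mean of DMSO-only wells plus 3 SD, cut at about 0.5% in these data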
Target sequence (P35372 whole entry, looked up): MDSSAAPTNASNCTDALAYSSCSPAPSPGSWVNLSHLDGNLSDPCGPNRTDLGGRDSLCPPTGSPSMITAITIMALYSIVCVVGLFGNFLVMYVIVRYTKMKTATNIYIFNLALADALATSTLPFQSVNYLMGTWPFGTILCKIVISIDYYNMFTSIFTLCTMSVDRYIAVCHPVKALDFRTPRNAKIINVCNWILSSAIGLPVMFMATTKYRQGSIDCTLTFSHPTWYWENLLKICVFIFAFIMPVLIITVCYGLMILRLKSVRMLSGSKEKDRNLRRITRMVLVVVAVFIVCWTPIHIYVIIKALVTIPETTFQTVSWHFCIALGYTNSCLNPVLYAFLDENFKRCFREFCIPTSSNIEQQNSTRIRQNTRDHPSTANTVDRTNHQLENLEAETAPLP
HTR2A ag conf: mouse HTR2A agonism confirmed | 2,300 tested, 19% active | shares compounds with HTR2A ag | activation, % at 7.6 µM | AID 624381 | CHO-K1 PathHunter beta-arrestin recruitment, luminescence; DMSO 0%, 30 µM serotonin 100%;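 active = mean activation across triplicates above the hit threshold derived in the original primary screen, cut at about 15% in these data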
The depositor's hits bear a star. Hits are enriched below; roughly 2.4% of the tested compounds scored in any of these assays.

`COc1ccc2[nH]c3c(NCc4ccco4)ncnc3c2c1` gave TLR4 MyD88 comp 9 and ANO1 block inactive.
O=C(CN1C(=O)c2cccnc2Oc2ccc(Cl)cc21)Nc1ccccc1F was read as ANO1 block inactive, HTR2A ag 19*, TLR9-MyD88 inh 6, NOD2 RIPK2 PPI -7, ANO1 activ inactive, OPRM1 ag 0 and HTR2A ag conf 3.
Screening CCN(CC(=O)Nc1c(F)cccc1F)C(=O)c1ccc(N2CCCCC2)c([N+](=O)[O-])c1 returned ANO1 block inactive, HTR2A ag 15*, TLR9-MyD88 inh -5, NOD2 RIPK2 PPI -4, ANO1 activ inactive, OPRM1 ag 0.7* and HTR2A ag conf 8.
For Cc1cc(=O)oc2c(C)c(OC(C)C(=O)NCCCN3CCOCC3)ccc12 (configuration not stated) the results were ANO1 block inactive, HTR2A ag 16*, TLR9-MyD88 inh -3, NOD2 RIPK2 PPI -4, ANO1 activ inactive, OPRM1 ag 0 and HTR2A ag conf -4.
`CCOc1ccc(CCNC(=O)c2ccc3c(=O)[nH]c4c(C(=O)NC(C)C)sc(=S)n4c3c2)cc1` gave ANO1 block inactive, HTR2A ag 19*, TLR9-MyD88 inh 19, NOD2 RIPK2 PPI -5, ANO1 activ inactive, OPRM1 ag -1 and HTR2A ag conf 0.
For COc1cccc2sc(=NC(=O)CS(=O)(=O)c3ccc(F)cc3)n(C)c12 the results were ANO1 block inactive, HTR2A ag -2, TLR9-MyD88 inh 0, NOD2 RIPK2 PPI -10 and ANO1 activ inactive.
`Cn1nccc1C(=O)Nc1nnc(C2CC2)s1` gave ANO1 block inactive, HTR2A ag 15*, TLR9-MyD88 inh 0, NOD2 RIPK2 PPI -8, ANO1 activ inactive, OPRM1 ag 0 and HTR2A ag conf 3.
Screening COc1cccc(NC(=O)CN2C(=O)c3cccnc3Oc3ccc(Cl)cc32)c1 returned ANO1 block inactive, HTR2A ag 4, TLR9-MyD88 inh -12, NOD2 RIPK2 PPI 2 and ANO1 activ inactive.
For COc1c(NC(C)=O)c2ccccc2c2ccccc12 the results were ANO1 block inactive, HTR2A ag 0, TLR9-MyD88 inh -3, NOD2 RIPK2 PPI -7 and ANO1 activ inactive.
`CCc1ccc(NC(=O)CSc2nc3nc(C)cc(C)n3n2)cc1` gave ANO1 block inactive, HTR2A ag 18*, TLR9-MyD88 inh 7, NOD2 RIPK2 PPI 4, ANO1 activ inactive, OPRM1 ag 0 and HTR2A ag conf -2.
O=C(Nc1ccc(F)cc1)C(c1cc2ccccc2o1)N1CCN(CC(=O)N2CCCC2)CC1 (configuration not stated) was read as HTR2A ag 27*, NOD2 RIPK2 PPI -4, OPRM1 ag -1 and HTR2A ag conf -5.
For Cc1ccc(C)c(-n2c(CNc3ccc(F)cc3)nnc2SCC(N)=O)c1 the results were TLR4 MyD88 comp 4, ANO1 block inactive, HTR2A ag 18*, TLR9-MyD88 inh 6, NOD2 RIPK2 PPI -4, ANO1 activ inactive, OPRM1 ag -1 and HTR2A ag conf -4.
Screening O=C1CC(=O)Nc2cc(S(=O)(=O)N3CCOc4ccccc43)ccc2N1 returned ANO1 block inactive, HTR2A ag 26*, TLR9-MyD88 inh -2, NOD2 RIPK2 PPI -2, ANO1 activ inactive, OPRM1 ag -1 and HTR2A ag conf -2.
Screening CCOC(=O)c1ccc(NC(=O)COc2ccccc2CNCCO)cc1 returned TLR4 MyD88 comp 3, ANO1 block inactive, HTR2A ag -5, TLR9-MyD88 inh -2, NOD2 RIPK2 PPI -2 and ANO1 activ inactive.
Cc1ccccc1C(=O)N1CCN(c2ncccn2)CC1 was read as ANO1 block inactive, HTR2A ag -1, TLR9-MyD88 inh -1, NOD2 RIPK2 PPI -1 and ANO1 activ inactive.
`O=C(NNC1=C(C(=O)C(F)(F)F)CCC1)c1cccc(O)c1` gave TLR4 MyD88 comp 3, ANO1 block inactive, HTR2A ag -1, TLR9-MyD88 inh -5, NOD2 RIPK2 PPI 0 and ANO1 activ inactive.
Screening CCOc1ccccc1NC(=O)C1CCC(=O)N1S(=O)(=O)c1ccc(C)cc1 (configuration not stated) returned ANO1 block inactive, HTR2A ag 0, TLR9-MyD88 inh -6, NOD2 RIPK2 PPI -3 and ANO1 activ inactive.
CN(C)S(=O)(=O)c1ccc2nc(NC(=O)c3cccnc3)sc2c1 was read as TLR4 MyD88 comp 4, ANO1 block inactive, HTR2A ag 1, TLR9-MyD88 inh -2, NOD2 RIPK2 PPI -6 and ANO1 activ inactive.
`c1ccc(COc2ccc(CN3CCN(c4ccccn4)CC3)cc2)cc1` gave TLR4 MyD88 comp -3, ANO1 block inactive, HTR2A ag 27*, TLR9-MyD88 inh -5, NOD2 RIPK2 PPI 3, ANO1 activ inactive, OPRM1 ag -1 and HTR2A ag conf 99*.
Screening Cc1ccc(-c2nn(-c3ccccc3)cc2CO)o1 returned TLR4 MyD88 comp 0, ANO1 block inactive, HTR2A ag 15*, TLR9-MyD88 inh -9, NOD2 RIPK2 PPI 3, ANO1 activ inactive, OPRM1 ag -1 and HTR2A ag conf -3.
For CCN1C(=O)[C@H]2[C@@H](c3ccc(C(F)(F)F)cc3)N[C@]3(CCCN(Cc4cccn4C)C3=O)[C@H]2C1=O the results were HTR2A ag -3, TLR9-MyD88 inh 4 and NOD2 RIPK2 PPI -2.
Cc1cccc(-n2cc(C#N)c(=O)[nH]c2=O)n1 was read as TLR4 MyD88 comp -3, ANO1 block inactive, HTR2A ag 3, TLR9-MyD88 inh -6, NOD2 RIPK2 PPI -7 and ANO1 activ inactive.
COc1ccc(Cc2noc(COc3ccc(Cl)cc3)n2)cc1 was read as TLR4 MyD88 comp 1, ANO1 block inactive, HTR2A ag -6, TLR9-MyD88 inh -3, NOD2 RIPK2 PPI 2 and ANO1 activ inactive.
Cc1c(C)n(C)c2ccc(C(=O)NCCCN3CCOCC3)cc12 was read as ANO1 block inactive, HTR2A ag -8, TLR9-MyD88 inh -2, NOD2 RIPK2 PPI -8 and ANO1 activ inactive.
CN1C(=O)CC(N2CCN(c3ccc(Cl)c(Cl)c3)CC2)C1=O (configuration not stated) was read as TLR4 MyD88 comp -1, ANO1 block inactive, HTR2A ag 16*, TLR9-MyD88 inh 9, NOD2 RIPK2 PPI -1, ANO1 activ inactive, OPRM1 ag 0 and HTR2A ag conf 5.

Bioassay records deposited in PubChem BioAssay by several laboratories.
